# Assay results as given in ChEMBL document CHEMBL3988442, “University of Dundee, Small-Polar-MMV Screening Library” (2021).
# In all, about 48,000 compounds went through this assay and about 13,000 (27%) showed an effect of 50% or more. The list shows a part of the results.
# Tested on: Wolbachia pipientis
# Assay: Anti-Wolbachia Cell-Based Screen
# Type: functional
# Parameters: scale not given: in the data most compounds retested in dose-response had high values
# Conditions: 5 µM
row,Compound,Percent Effect
1,C=Cc1ccc(C(=O)N2CCCC(Nc3ccccc3)C2)cc1 (centres undefined),-22.58%
2,Cc1nc(C)n(C2CCCN(C(=O)COc3ccccc3)C2)n1 (centres undefined),133.2%
3,Cc1cccc(Nc2nccnc2C2CCCN2CC(N)=O)n1 (centres undefined),127.5%
4,Cc1[nH]ncc1CCCNC(=O)N1CCOC(C)C1 (centres undefined),-4.876%
5,CN1[C@H]2CC[C@@H]1CN(C(=O)c1nnc3n1CCCCC3)CC2,-0.7264%
6,CC(C)N(CC(N)=O)Cc1csc(COc2ccc(F)cc2)n1,-2.254%
7,O=C(COC1CCOC1)N(CC(F)F)c1cccc(Cl)c1 (centres undefined),-1.811%
8,COc1ccc(CCNC(=O)N2CCCC(c3nncn3C)C2)cc1 (centres undefined),95.68%
9,O=C(Cc1ccncc1)N1CCC2(CC1)CC(c1ccccc1)CO2.O=C(O)C(F)(F)F (centres undefined),104.1%
10,CCCNCc1cn(Cc2ccccc2)nc1-c1cccnc1.Cl,-0.3485%
11,Cn1cc(CCNC(=O)N2CCCc3c(F)cccc32)cn1,-24.48%
12,CNC(=O)c1csc(-c2cccnc2)n1,130%
13,CN1CCOC(CNCc2cccc(OCC(F)(F)F)c2)C1 (centres undefined),-1.081%
14,Cc1nc(CN2CC[C@H]3[C@@H]2CCC(=O)N3c2cnn(C)c2)cs1.O=C(O)C(F)(F)F,98.36%
15,Cc1cc(N2CCCC(N(C)C)C2)n2nccc2n1 (centres undefined),14.85%
16,O=C(C1CCCN1S(=O)(=O)C1CCCC1)N1CCSCC1 (centres undefined),-23.1%
17,Cn1cc2c(n1)C(CNC1CCOCC1)OCC2.O=C(O)C(F)(F)F (centres undefined),-8.385%
18,CN(C)C(=O)N1CC2(CCN(S(=O)(=O)C3CC3)CC2)c2ccccc21,-5.03%
19,Cc1noc(-c2ccnc(N3CCC(N4CCCC4)CC3)c2)n1,-2.845%
20,N#Cc1ccnc(N2CCC(c3nccn3Cc3cscn3)CC2)c1,9.295%
21,O=C(c1ccco1)N(CC(F)(F)F)C1CCCOC1 (centres undefined),-12.11%
22,CCC(C)(C)NC(=O)c1ncn2c1CN(C)S(=O)(=O)c1ccccc1-2.O=C(O)C(F)(F)F,117.1%

row,Compound,Percent Effect
1,CCN1CCC(CNC(=O)Nc2cccnc2OC)CC1,15.3%
2,CCn1cc(C(=O)N2CCCC(c3[nH]ncc3S(C)(=O)=O)C2)cn1 (centres undefined),-1.066%
3,CC(=O)N1CCC(c2c(CN(C)C)cnc3cc(C)nn23)CC1,74.12%
4,Cc1nn(C)cc1S(=O)(=O)N[C@@H]1CCC[C@@H](n2ccnc2)[C@@H]1O,85.24%
5,Cc1c(Cl)cc(C(=O)NCCc2ncnn2C)cc1Cl,-11.54%
6,CCC1=N[C@@]2(CC[C@@H]3CN(S(C)(=O)=O)C[C@@H]32)C(=O)N1CC(C)C,-16.48%
7,CSCCC(=O)NS(=O)(=O)c1ccc2c(c1)OCCO2,2.619%
8,CC(=O)NC1(C(=O)N(C)Cc2c(C)noc2C)CCCCC1,-7.535%
9,Cc1cc(C(=O)N2CCCC(c3ccc(C(=O)O)cc3)C2)c(C)o1 (centres undefined),108.3%
10,Cn1ccnc1C1CCN(CCN2CCOCC2)CC1,-3.118%
11,CCOCC(=O)N1CCC[C@]2(C[C@@H](OCc3ccncc3)CO2)C1,2.897%
12,CCn1cc(S(=O)(=O)NCC(OC)c2ccccc2)cn1 (centres undefined),8.527%
13,CCc1cnc(N2C[C@@H]3[C@@H](C(=O)N(C)C)CCS(=O)(=O)[C@@H]3C2)nc1,108.3%
14,COc1cccc(COCC(O)CN(C)c2ccc(C)cc2C)c1 (centres undefined),0.5373%
15,Cc1nc(CN2CCN(C(=O)CCC(=O)c3ccccc3)CC2)no1,17.55%
16,COCCN(Cc1ccc(F)cc1Cl)C(=O)c1c(C)noc1C,-7.474%
17,COc1ccc(C(=O)N2CC(=O)N(CC3CC3)CC(O)C2)cc1 (centres undefined),115.7%
18,O=c1c2cccc(C(F)(F)F)c2ncn1CCN1CCNCC1,-10.29%
19,CC(=O)c1ccc(C(=O)N(C)Cc2nc(-c3ccccn3)no2)s1,-11.07%
20,O=C(C1CC2(CCNCC2)CN1)N1CCN(c2ccccc2)CC1 (centres undefined),-0.8952%
21,Cc1nc(NC(=O)N2CCCC(C(F)(F)F)C2)nn1C (centres undefined),-33.51%
22,O=C(Cc1ccon1)NC1CCCN(c2ccccc2F)C1=O (centres undefined),99.65%

row,Compound,Percent Effect
1,CC(C)(C)c1noc(CCCC(=O)N2CCNC(=O)C2)n1,-4.153%
2,O=S(=O)(Nc1cn[nH]c1)c1ccc(Br)c(F)c1,-16.59%
3,CCn1nc(CC(C)C)cc1C(=O)N1CC(N2CCCCC2C)C1 (centres undefined),1.245%
4,c1cc(-c2cnccn2)cc(-c2ccn(CCCN3CCCCC3)n2)c1,-2.928%
5,CCNC(=O)C1CCCN(c2cccc(C(F)(F)F)n2)C1 (centres undefined),5.494%
6,Cn1nc(COc2cccnc2)c2c1CCN(c1ncccn1)C2,87.22%
7,Cc1cccc(CNC[C@H]2Cn3cc(-c4ccccc4)nc3CO2)n1,-23.05%
8,OCCN1CCC(CNCc2ccc(N3CCCCC3)cc2)CC1,-10.73%
9,CN(C(=O)c1cccc(C(=O)NS(C)(=O)=O)c1)c1ccccc1,-9.633%
10,Cc1cc(=O)[nH]c(-c2cccc(CN3CCCN4CCCC4C3)c2)n1 (centres undefined),-8.166%
11,CC(=O)N1CCCC(C(=O)N2CCC(=Cc3cccc(F)c3)CC2)C1 (centres undefined),11.44%
12,O=C(c1cnc(Nc2ccccc2)nc1)N1CCCC2(CCNC2)C1 (centres undefined),-3.033%
13,CN(C)C(=O)CN1CCOCC2(CCN(CC3CCOC3)CC2)C1.O=C(O)C(F)(F)F.O=C(O)C(F)(F)F (centres undefined),-17.88%
14,COC[C@@]12CC[C@@H](N3CCOCC3)C[C@H]1CCN(c1cc(C)ccn1)C2,-3.135%
15,CS(=O)(=O)N1CCC2(CC1)CC(NCc1ccccn1)c1ccccc12 (centres undefined),90.85%
16,Cc1ccc(S(=O)(=O)NC(=O)COc2cccc(C#N)c2)c(C)c1,41.14%
17,CC(=O)c1cc(CN2C[C@@H](CN3CCC(O)CC3)[C@@H](CO)C2)n(C)c1,12.27%
18,CC(C)c1cc(NC(=O)CN2CCc3nn(C)c(=O)cc3C2)on1,-16.14%
19,Cc1nnc(N2CCOC(C)(C(=O)N(C)C)C2)c2ccccc12 (centres undefined),78.63%
20,O=S1(=O)CCCN(Cc2ccccc2OCC(F)(F)F)CC1,7.623%
